63 molecules from PubChem BioAssay (Tox21) can be followed below.

Assay [1] can be described thus: cAMP Responsive Elements (CRE) small molecule antagonists, cell-based qHTS assay: qHTS cell viability counter screen (AID 2060913). Note: nearly all actives have a fitted effect of over 40% in size. An outline of the steps:
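Cytotoxicity read in the same wells as the CRE-bla HEK293T antagonist assay: after 3 h compound with 0.25 uM NKH477 final and 2 h beta-lactamase substrate, CellTiter-Glo luminescence measured.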

The nature of assay [2]: cAMP Responsive Elements (CRE) small molecule agonists, cell-based qHTS assay: qHTS cell viability counter screen (AID 2060914). Note: nearly all actives have a fitted effect of over 50% in size. An outline of the steps:
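In the same wells as the reporter read, viability of CRE-bla HEK 293T cells was quantified by CellTiter-Glo luminescence after a 3 h compound exposure.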

Records with an inconclusive call do not appear. A call without a number means that no potency is given here. A number with no mark means an inactive call. Active and inactive are the calls of the source. Calls come from the whole dose curve; as a rule, active = well fitted cell-killing curve with a large enough effect in the repeat runs; inconclusive = weak or mixed curves, or effect the other way; inactive = flat fitted curve, though single readings scatter.

On to `C=CC(=O)OCC(C)C`, for which the Potency result in assay [1] and in assay [2] was “inactive” throughout.

Take `CCc1ccc(C2CCNCC2)cc1`: the Potency entry in assay [1] and in assay [2] was “inactive” each time.

For the molecule `CCCCCC[n+]1ccccc1`, the Potency entry in assay [1] and in assay [2] was “inactive” each time.

Turning to `Nc1ccc(Cl)cc1C(=O)c1ccccc1`, the Potency result in assay [1] and in assay [2] was “inactive” each time.

As to `O=C(CCl)Nc1ccccc1`, the Potency entry in assay [1] and in assay [2] was “inactive” each time.

Regarding `COc1ccc(CN2CCNCC2)c(OC)c1OC`, the Potency entry in assay [1] and in assay [2] was “inactive” each time.

For `O=C1C(=O)c2cccc3cccc1c23`, the Potency entry in assay [1] and in assay [2] was “inactive” in each case.

As for `ClC(Cl)C(Cl)(Cl)Cl`, the Potency entry in assay [1] and in assay [2] was “inactive” each time.

Turning to `O=C/C(Cl)=C(/Cl)C(=O)O`, the Potency entry in assay [1] and in assay [2] was “inactive” in each case.

In the case of `Cc1ccc2nc3sc(=O)sc3nc2c1`, in assay [1], the viability change, negative = cytotoxic is 10.1% [at 18.9 µM]. Further, the activity change, negative = cytotoxicity in assay [2] is -6.15% [at 18.9 µM].

As to `ClC(Cl)(Cl)Br`, the Potency entry in assay [1] and in assay [2] was “inactive” throughout.

Regarding `O=[N+]([O-])[O-].[Tl+]`, the Potency result in assay [1] and in assay [2] was “inactive” in each case.

Consider `CC[N+]1(CCOC(=O)C(O)(c2ccccc2)c2ccccc2)CCCCC1`, for which the Potency entry in assay [1] and in assay [2] was “inactive” each time.

With `ClCCOCCCl`, the Potency result in assay [1] and in assay [2] was “inactive” in each case.

In the case of `O=C(Nc1ccccc1)c1ccccc1I`, the Potency entry in assay [1] and in assay [2] was “inactive” each time.

As to `CCCCC(CC)COC(=O)c1c(Br)c(Br)c(Br)c(Br)c1C(=O)OCC(CC)CCCC` (stereo not given), the Potency result in assay [1] and in assay [2] was “inactive” throughout.

Take `Nc1nc(=S)[nH][nH]1`: the Potency result in assay [1] and in assay [2] was “inactive” throughout.

Regarding `CN1C(=O)COc2c(C(=O)NC3CN4CCC3CC4)cc(Cl)cc21` (stereo not given), the Potency result in assay [1] and in assay [2] was “inactive” throughout.

`O=C(O)CC[N+](=O)[O-]`: the Potency entry in assay [1] and in assay [2] was “inactive” in each case.

`CC(=O)C(Cl)Cl`: the Potency result in assay [1] and in assay [2] was “inactive” throughout.

On to `OCCBr`, for which the Potency result in assay [1] and in assay [2] was “inactive” in each case.

`Cl/C=C/Cl`: the Potency result in assay [1] and in assay [2] was “inactive” each time.

`CC1CN1` (stereo not given): the Potency result in assay [1] and in assay [2] was “inactive” in each case.

`COP(=S)(OC)SCN1C(=O)c2ccccc2C1=O`: the Potency entry in assay [1] and in assay [2] was “inactive” in each case.

`O=C(NC(=O)c1c(F)cccc1F)Nc1cc(Cl)c(F)c(Cl)c1F`: the Potency entry in assay [1] and in assay [2] was “inactive” each time.

Take `CNC(=O)Oc1cc(C)cc(C(C)C)c1`: the Potency entry in assay [1] and in assay [2] was “inactive” throughout.

`CCC1(c2ccc(N)cc2)CCC(=O)NC1=O` (stereo not given): the Potency result in assay [1] and in assay [2] was “inactive” each time.

With `Nc1ccc([As](=O)(O)O)cc1`, the Potency entry in assay [2] was “inactive”.

As for `CCC1(CC)C(=O)NC(=O)NC1=O`, the Potency entry in assay [1] and in assay [2] was “inactive” each time.

Take `Clc1cc(Cl)c(Cl)c(Cl)c1`: the Potency entry in assay [1] and in assay [2] was “inactive” in each case.

With `CN(C)[C@@H]1C(=O)C(C(N)=O)=C(O)[C@@]2(O)C(=O)C3=C(O)c4c(O)ccc(Cl)c4[C@@](C)(O)[C@H]3C[C@@H]12`, the Potency result in assay [1] and in assay [2] was “inactive” throughout.

With `Clc1ccc(Cl)c(Cl)c1`, the Potency result in assay [1] and in assay [2] was “inactive” throughout.

Consider `Cn1cc(-c2ccccc2)c(=O)c(-c2cccc(C(F)(F)F)c2)c1`, for which the Potency result in assay [1] and in assay [2] was “inactive” throughout.

In the case of `O=[N+]([O-])c1ccc(Cl)cc1`, the Potency result in assay [1] and in assay [2] was “inactive” in each case.

With `CN(C)c1ccc(N=O)cc1`, the Potency entry in assay [1] and in assay [2] was “inactive” each time.

Take `C[C@@H](Oc1ccc(Cl)cc1Cl)C(=O)O`: the Potency entry in assay [1] and in assay [2] was “inactive” throughout.

Take `CC(Cc1ccc(OCC(=O)O)cc1)NCC(O)c1csc(C(F)(F)F)n1` (stereo not given): the Potency entry in assay [2] is “inactive”.

Regarding `CN(CCO)CCO`, the Potency entry in assay [1] and in assay [2] was “inactive” each time.

Turning to `COP(=O)(OC)O/C(=C/Cl)c1cc(Cl)c(Cl)cc1Cl`, the Potency entry in assay [2] was “inactive”.

Take `CC[N+](=O)[O-]`: the Potency entry in assay [1] and in assay [2] was “inactive” in each case.

Consider `Fc1ccc(C2(Cn3cncn3)OC2c2ccccc2Cl)cc1` (stereo not given), for which, in assay [2], the Potency entry was “inactive”.

For `CCOP(=S)(OCC)SCS(=O)(=O)CC`, the Potency entry in assay [1] and in assay [2] was “inactive” each time.

In the case of `Cc1ccc(-c2c(Cl)nc(C#N)n2S(=O)(=O)N(C)C)cc1`, the Potency result in assay [2] is “inactive”.

Turning to `COc1cc(OC)nc(NC(=O)NS(=O)(=O)c2ncccc2C(=O)N(C)C)n1`, the Potency entry in assay [1] and in assay [2] was “inactive” in each case.

In the case of `COCC(=O)N(c1c(C)cccc1C)N1CCOC1=O`, the Potency entry in assay [1] and in assay [2] was “inactive” throughout.

With `CC(=O)OC(c1ccccc1)C(Cl)(Cl)Cl` (stereo not given), the Potency entry in assay [1] and in assay [2] was “inactive” throughout.

For the molecule `CCOc1cccc(C2(N3CCN(c4ccccc4)CC3)CCC(C)CC2)c1` (stereo not given), the Potency entry in assay [1] and in assay [2] was “inactive” in each case.

In the case of `C=CCC1=C(C)[C@@H](OC(=O)[C@@H]2[C@@H](C=C(C)C)C2(C)C)CC1=O`, in assay [2], the Potency entry was “inactive”.

Turning to `CC(C)NC(=O)N1CC(=O)N(c2cc(Cl)cc(Cl)c2)C1=O`, the Potency result in assay [1] and in assay [2] was “inactive” each time.

In the case of `CSC(=O)c1c(C(F)F)nc(C(F)(F)F)c(C(=O)SC)c1CC(C)C`, the Potency result in assay [2] was “inactive”.

As to `N#CC(C#N)=NNc1cccc(Cl)c1`, the Potency entry in assay [2] is “inactive”.

Regarding `ClCC(Cl)(Cl)Cl`, the Potency result in assay [1] and in assay [2] was “inactive” each time.

Regarding `CC[n+]1c(-c2ccccc2)c2cc(N)ccc2c2ccc(N)cc21`, the Potency entry in assay [1] and in assay [2] was “inactive” in each case.

`CCCCCCC#N`: the Potency entry in assay [1] and in assay [2] was “inactive” each time.

Regarding `CN(C)N=O`, the Potency entry in assay [1] and in assay [2] was “inactive” each time.

With `Nc1cccc(Cl)c1`, the Potency entry in assay [1] and in assay [2] was “inactive” throughout.

With `CCC[CH2][Sn]([CH2]CCC)([O]C(C)=O)[O]C(C)=O`, the Potency entry in assay [2] was “inactive”.

In the case of `CCOP(=S)(OCC)Oc1ccc([N+](=O)[O-])cc1`, the Potency result in assay [1] and in assay [2] was “inactive” each time.

In the case of `Clc1ccc2ccccc2c1`, the Potency result in assay [1] and in assay [2] was “inactive” each time.

`CCCN(CCC)c1c([N+](=O)[O-])cc(C(C)C)cc1[N+](=O)[O-]`: the Potency result in assay [1] and in assay [2] was “inactive” in each case.

For the molecule `O=P(OCCCl)(OCCCl)OCCCl`, in assay [2], the Potency result is “inactive”.

On to `CC(c1ccc(O)cc1)c1ccc(O)cc1`, for which the Potency result in assay [1] and in assay [2] was “inactive” throughout.

Take `CCCCc1ccc(O)cc1`: the Potency entry in assay [2] is “inactive”.
